From PubChem BioAssay
Rows were chosen to be rich in hits. Some 1.6% of all compounds tested hit in one or more screens of this group.
KCNQ2 pot: potentiators of rat KCNQ2 potassium channel; CHO-K1 KCNQ2, FluxOR thallium flux fluorescence; stronger effect = higher value; B-score at 10 µM; hit rate 0.54% among 310,000;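 active = fluorescence ratio B-score at least 3 SD of library B-scores, with initial fluorescence B-score within 3 of them, cut at about 5.3 in these data; same plate scores as AID 2156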;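 note: B-score of peak minus minimum over baseline fluorescence ratio after K+ and Tl+ stimulus; positive B-score means potentiation of KCNQ2 with more thallium influx and brighter signal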
KCNQ2 block: rat KCNQ2 potassium channel inhibitors, primary screen, cell-based, CHO-K1, FluxOR thallium flux, B-score; 20 min; stronger effect = lower value; B-score at 10 µM; hit rate 1.1% among 310,000; AID 2156, 2009;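 active = fluorescence ratio B-score at most minus 3 library SDs, with starting brightness B-score within 2 library SDs, cut at about -5.5 in these data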
Kir21 confirm: mouse Kir2.1 channel blockers, retest, confirmation, cell-based, FluxOR thallium flux, duplicate; Kir2.1-expressing cells, FluxOR thallium flux fluorescence; stronger effect = lower value; hit rate 41% among 2,300; shares compounds with KCNQ2 pot; AID 2032, 2009; Tl flux remaining, % of negative control (stronger effect = lower value), % at 10 µM;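 active = Primary-screen hit whose thallium flux fell at least 3 control SD below untreated wells in both duplicates, with normal baseline fluorescence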;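 note: 0% = blank wells without stimulus and 100% = stimulated no-compound controls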
HEK293 ctr: counter-screen for Kir2.1 inhibitors: effect in parental HEK293 cells. shares compounds with KCNQ2 pot. FluxOR thallium flux fluorescence; 0% = unstimulated blank wells. FluxOR signal as % of negative control (100 = no effect), % at 10 µM. hit rate 19% among 2,300;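 active = dye signal at least 3 control SD above or below untreated wells in both duplicates, raw fluorescence within 3, either direction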;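 note: percent is based on the flux ratio of peak minus minimum fluorescence over baseline F0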
CHO-K1 ctr: nonspecific thallium flux increase in parental CHO-K1, confirmation, counter-screen for KCNQ2 potentiator project, cell-based, FluxOR thallium flux, duplicate | shares compounds with KCNQ2 pot | hit rate 43% among 1,200 | parental CHO-K1 cells, FluxOR thallium flux fluorescence; zero = vehicle mean+3SD, 100% = vehicle-minus-blank window | activity increase over 3SD of controls, % at 10 µM;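 active = signal rise of at least 3 SD above the untreated control mean, in both duplicate wells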;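 note: counter screen of KCNQ2 potentiator hits so any rise reflects channel-independent effects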
KCNQ1 pot spec: human KCNQ1 channel potentiation off-target, confirmation, selectivity assay for KCNQ2 potentiator project, cell-based, CHO, FluxOR thallium flux; hit rate 28% among 1,200; activation over 3SD threshold, % at 10 µM; AID 2283, 2010; CHO KCNQ1 stable, FluxOR thallium flux fluorescence; beyond 3SD, as % of vehicle-control signal; shares compounds with KCNQ2 pot;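 active = fluorescence ratio rise of at least 3 SD of vehicle wells above their mean, in both replicate wells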;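 note: 0% = vehicle mean plus 3 SD and 100% = vehicle minus unstimulated blank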
KCNQ2 pot conf: rat KCNQ2 channel potentiators, confirmation, cell-based, CHO, FluxOR thallium flux, duplicate; hit rate 68% among 1,200; CHO-KCNQ2 cells, FluxOR thallium flux fluorescence; potentiation, less the hit threshold, % at 10 µM; shares compounds with KCNQ2 pot;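 active = fluorescence ratio rising 3 SD or more over the vehicle control mean in both replicates, plus primary screen hit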;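 note: peak minus minimum thallium fluorescence divided by baseline after K/Tl stimulus; 0% = vehicle mean plus 3 SD and 100% = vehicle minus unstimulated blank difference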
Kir2-1 sel: mouse Kir2.1 channel activation off-target, confirmation, selectivity assay for KCNQ2 potentiator project, cell-based, HEK293, FluxOR thallium flux. shares compounds with KCNQ2 pot. HEK293 Kir2.1, FluxOR thallium flux fluorescence. activity over 3SD threshold, % at 10 µM. hit rate 2% among 1,200;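 active = fluorescence ratio rise of at least 3 SD above the vehicle-control mean, seen in both replicates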;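 note: 0% = vehicle mean plus 3 SD and 100% = vehicle minus no-stimulus blank window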
KCNQ2 W236L MoA: potentiators of retigabine-insensitive KCNQ2 W236L, mechanism study for KCNQ2 potentiator project, cell-based, rat KCNQ2 W236L, CHO, automated patch clamp; shares compounds with KCNQ2 pot; hit rate 10% among 940; current increase over 3SD of negative controls (%), stronger effect = higher value, % at 25 µM; automated patch clamp current;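 active = current increase at least 3 SD of the untreated controls above them in both duplicate recordings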
Target sequence (O88943 whole entry W236L, looked up): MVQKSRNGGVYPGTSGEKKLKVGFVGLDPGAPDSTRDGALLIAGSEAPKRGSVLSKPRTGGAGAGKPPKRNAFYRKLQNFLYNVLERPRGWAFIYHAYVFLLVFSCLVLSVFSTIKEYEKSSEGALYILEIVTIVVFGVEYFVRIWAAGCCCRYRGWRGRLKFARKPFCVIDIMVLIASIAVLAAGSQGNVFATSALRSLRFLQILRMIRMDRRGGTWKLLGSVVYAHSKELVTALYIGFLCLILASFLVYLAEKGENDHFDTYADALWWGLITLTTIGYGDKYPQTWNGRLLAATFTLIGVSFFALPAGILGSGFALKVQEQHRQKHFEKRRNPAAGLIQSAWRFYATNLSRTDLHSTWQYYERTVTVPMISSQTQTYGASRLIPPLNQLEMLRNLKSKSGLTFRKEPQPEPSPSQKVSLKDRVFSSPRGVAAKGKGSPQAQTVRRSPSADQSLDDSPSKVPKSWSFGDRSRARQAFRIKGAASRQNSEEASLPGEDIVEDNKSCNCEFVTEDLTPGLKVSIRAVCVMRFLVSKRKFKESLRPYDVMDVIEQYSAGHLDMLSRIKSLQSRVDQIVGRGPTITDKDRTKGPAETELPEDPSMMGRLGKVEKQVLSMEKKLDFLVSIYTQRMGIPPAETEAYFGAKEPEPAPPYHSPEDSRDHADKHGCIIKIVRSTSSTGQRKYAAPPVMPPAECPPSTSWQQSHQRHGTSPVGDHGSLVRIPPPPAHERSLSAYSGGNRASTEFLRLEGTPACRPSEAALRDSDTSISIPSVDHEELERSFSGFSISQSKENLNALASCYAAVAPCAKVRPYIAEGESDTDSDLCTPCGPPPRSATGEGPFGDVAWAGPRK
Active calls of the source: *; i = inactive; nt = no result shown.

SMILES	KCNQ2 pot	KCNQ2 block	CHO-K1 ctr	KCNQ1 pot spec	KCNQ2 pot conf	Kir2-1 sel	others
Clc1ccccc1CSc1nncn1NC/C=C/c1ccccc1	nt	i	nt	nt	nt	nt
COc1ccc(NC(=O)/C(=C\c2ccc(OC)c(OC)c2)NC(=O)c2ccco2)cc1	1.2	i	nt	nt	nt	nt
COc1ccccc1COc1ccc2c(C)c(CC(=O)O)c(=O)oc2c1C	nt	i	nt	nt	nt	nt
Cc1cc(NC(=O)CSCC(=O)OC(C)C(=O)c2cc(C)c(C)cc2C)no1 (centres undefined)	nt	i	nt	nt	nt	nt	Kir21 confirm=68%*;HEK293 ctr=i
O=c1cc(O)n(Cc2ccc(F)cc2)c(=O)[nH]1	nt	i	nt	nt	nt	nt
Oc1ccc(Br)cc1/C=N/n1c(C2CCCCC2)n[nH]c1=S	7.4*	i	70*	-12	-16	-19	Kir21 confirm=i;HEK293 ctr=i
O=C(CC(c1ccccc1)c1ccccc1)NCC1CCCO1 (centres undefined)	nt	i	nt	nt	nt	nt
CN(C(=O)COn1nnc2ccc(S(=O)(=O)N3CCOCC3)cc21)c1ccccc1	0.23	i	nt	nt	nt	nt
CC(C)c1nnc(NC(=O)CCC(=O)NC2CC2)s1	0.02	i	nt	nt	nt	nt
c1coc(CN=C2NC(=NCc3ccco3)c3ccccc32)c1	nt	i	nt	nt	nt	nt	Kir21 confirm=35%*;HEK293 ctr=i
CCOC(=O)C1CCN(C(=O)CSC2=NCCS2)CC1	0.07	i	nt	nt	nt	nt
COc1ccc(OC)c(N2CC(O)(c3ccccc3)[N+]3=C2SCCC3)c1 (centres undefined)	nt	i	nt	nt	nt	nt
COc1ccc(CCNCC(O)COc2ccc(OC)cc2C(C)(C)C)cc1 (centres undefined)	nt	i	nt	nt	nt	nt	Kir21 confirm=56%*;HEK293 ctr=i
Cc1ccc(CNC(=O)CCSCCC(=O)NCc2ccc(C)cc2)cc1	0.42	i	nt	nt	nt	nt
CCOc1ccc(C(C)=O)cc1CSC(=N)N	0.92	i	nt	nt	nt	nt
O=C(Nc1cccc(F)c1)c1ccc(Br)o1	0.43	i	nt	nt	nt	nt
CC1CCN(C(=O)CSc2nc(C(C)C)nc3c2c(=O)n(C)c(=O)n3C)CC1	27*	i	21*	-2	124*	-24	Kir21 confirm=i;HEK293 ctr=i;KCNQ2 W236L MoA=i
Cc1ccc(C(C)C)c(OCC(O)CNC2CCCC2)c1 (centres undefined)	0.2	i	nt	nt	nt	nt
CCn1cc(CCC(=O)NC2CCCC2)c2ccccc21	1.7	i	nt	nt	nt	nt
Cn1cc(Br)c(C(=O)Nc2ncc(Br)s2)n1	0.42	i	nt	nt	nt	nt
CCOC(=O)C1=C(C)N(c2ccc(OCC)cc2)C(=O)/C1=C\c1ccco1	nt	i	nt	nt	nt	nt
O=C(NC(=S)Nc1cccc(C(F)(F)F)c1)c1csnn1	18*	i	-18	-11	80*	-17	Kir21 confirm=i;HEK293 ctr=442%*;KCNQ2 W236L MoA=i
Cn1c(=O)c2c(ncn2CCOc2ccc(F)cc2)n(C)c1=O	2.8	i	nt	nt	nt	nt
Oc1c(Br)cc(Br)cc1/C=N/Nc1ccc(Cl)nn1	11*	i	-10	-18	13*	-12	Kir21 confirm=i;HEK293 ctr=i;KCNQ2 W236L MoA=i
COc1ccccc1C(=O)NNC(=O)C(=O)Nc1ccc(C)c(Cl)c1	28*	i	78*	-9	54*	-27	Kir21 confirm=i;HEK293 ctr=312%*;KCNQ2 W236L MoA=i
SMILES	KCNQ2 pot	KCNQ2 block	CHO-K1 ctr	KCNQ1 pot spec	KCNQ2 pot conf	Kir2-1 sel	others
CCC(=O)N1N=C(c2ccc(Cl)cc2)CC1c1ccco1 (centres undefined)	nt	i	nt	nt	nt	nt
Cc1cccc(CC(=O)NCCn2c(C)cc3ccccc32)c1	6.9*	i	87*	-3	17*	-39	Kir21 confirm=i;HEK293 ctr=i;KCNQ2 W236L MoA=i
Cc1sc2ncnc(N/N=C/c3ccccc3O)c2c1C	nt	i	nt	nt	nt	nt
Cc1[nH]n(-c2ccccc2)c(=O)c1/C=N/NC(=O)c1ccc(O)cc1O	nt	i	nt	nt	nt	nt
COCCCNC(=O)C1CCC(CNS(=O)(=O)c2ccc3c(c2)CC(C)N3C(=O)C2CC2)CC1 (centres undefined)	0.16	i	nt	nt	nt	nt
C=CCNC(=S)Nc1sc2c(c1C(=O)OCC)CCN(C(=O)OCC)C2	nt	i	nt	nt	nt	nt
O=C(NCc1ccco1)/C(=C/c1cccnc1)NC(=O)c1ccco1	0.1	i	nt	nt	nt	nt
COc1ccccc1CNC(=S)NCCc1ccccc1	nt	i	nt	nt	nt	nt
O=C(O)Cc1cc(I)c(Oc2ccc(O)c(I)c2)c(I)c1	9.9*	i	1.9*	19*	112*	-39	Kir21 confirm=i;HEK293 ctr=i;KCNQ2 W236L MoA=i
CCc1ccc(C2C(C#N)=C(N)C(C#N)(C#N)C3=CCC(C(C)(C)C)CC32)cc1 (centres undefined)	0.99	i	nt	nt	nt	nt	Kir21 confirm=i;HEK293 ctr=i
Cc1cccc(NC(NC(=O)c2ccccc2[N+](=O)[O-])C(Cl)(Cl)Cl)c1 (centres undefined)	nt	i	nt	nt	nt	nt
CCCCN(C)C(=O)Cn1ncc2c3ccccc3n(CCC)c2c1=O	6*	i	113*	-17	-1	-36	Kir21 confirm=i;HEK293 ctr=i;KCNQ2 W236L MoA=i
COc1ccc(CN2CCNC(=O)C2CC(=O)NCCCn2cccn2)c(OC)c1 (centres undefined)	nt	i	nt	nt	nt	nt
O=C(Nc1ccccc1)NC1CCCCCCC1	0.03	i	nt	nt	nt	nt
Cc1cc(Cl)ccc1OCC(=O)N1CCCN(C(=O)COc2ccc(Cl)cc2C)CC1	nt	i	nt	nt	nt	nt
COc1cccc(/C=N/n2c(-c3cc(C)[nH]n3)n[nH]c2=S)c1OC	nt	i	nt	nt	nt	nt
Cc1cccc(NC(=S)NC(=O)c2ccc(Br)o2)c1C	8.4*	i	47*	-1	28*	-21	Kir21 confirm=i;HEK293 ctr=148%*;KCNQ2 W236L MoA=i
CCC(C)[C@H](NC(=O)[C@@H]1CSC2c3ccccc3C(=O)N21)C(=O)N1CCCCC1 (some centres undefined)	nt	i	nt	nt	nt	nt
COc1cccc(CN2CC(C(=O)NCCCCc3ccccn3)CCC2=O)c1 (centres undefined)	0.45	i	nt	nt	nt	nt
Cc1ccc(CSCCNS(=O)(=O)c2ccc([N+](=O)[O-])cc2)cc1	nt	i	nt	nt	nt	nt
